Experimental findings from PubChem BioAssay (NCATS) are described below.

Assay [1] concerns the target Glutathione peroxidase 1 (Homo sapiens) (UniProt P07203). Nature of the assay: Primary qHTS Assay for Inhibitors of Recombinant Selenoprotein Glutathione Peroxidase 1 (GPX1) (AID 1845191). The following applies: recombinant GPX1, GR-coupled NADPH fluorescence, 15 min; series mostly up to 48.8 µM. In outline:
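GPX1 10 nM, GR 100 nM, GSH 1 mM, NADPH 0.5 mM, CHP 0.5 mM (final). 30-min cpd preincubation, RT. Ex340/Em450 read t=0, t=15 min.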

Assay [2] concerns the target Phospholipid hydroperoxide glutathione peroxidase GPX4 (Homo sapiens) (UniProt P36969). In words: Primary qHTS Assay for Inhibitors of Recombinant Selenoprotein Glutathione Peroxidase 4 (GPX4) (AID 1845192). The following applies: recombinant GPX4, GR-coupled NADPH fluorescence, 15 min; series mostly up to 50 µM. Put shortly:
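qHTS, GR-coupled: GPX4 200 nM + cpd 30 min RT → GSH 1 mM, NADPH 0.5 mM, GR 100 nM → CHP 0.5 mM start; fluor 340/450 at t0 and t15 min; no-enzyme wells as control.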
(In general: Quantitative high-throughput screening tests each substance at several concentrations.)

Each structure is given as a SMILES string. Results filed as inconclusive are left out. Active and inactive are the calls of the source. Calls come from the whole dose curve; as a rule, active = well fitted inhibition curve with a large enough effect; inconclusive = small, poorly fitted or top-dose-only effect; inactive = flat fitted curve, though single readings scatter.
Note: nearly all actives have a fitted effect of over 65% in size.

Chain of Glutathione peroxidase 1 (Homo sapiens) (P07203 whole entry, looked up): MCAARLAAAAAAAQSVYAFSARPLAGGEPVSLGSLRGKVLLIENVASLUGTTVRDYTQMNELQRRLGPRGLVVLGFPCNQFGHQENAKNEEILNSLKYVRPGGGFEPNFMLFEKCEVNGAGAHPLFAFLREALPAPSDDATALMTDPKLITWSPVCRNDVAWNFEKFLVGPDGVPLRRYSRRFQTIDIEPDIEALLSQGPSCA
Chain of Phospholipid hydroperoxide glutathione peroxidase GPX4 (Homo sapiens) (P36969 whole entry, looked up): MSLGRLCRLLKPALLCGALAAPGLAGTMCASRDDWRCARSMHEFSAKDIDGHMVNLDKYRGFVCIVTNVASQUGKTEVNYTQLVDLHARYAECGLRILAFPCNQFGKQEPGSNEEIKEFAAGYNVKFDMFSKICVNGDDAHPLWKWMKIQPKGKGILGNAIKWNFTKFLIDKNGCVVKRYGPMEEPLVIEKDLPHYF

For `COC(=O)N/N=C/c1c[n+]([O-])c2ccccc2[n+]1[O-]`, the Potency result in assay [1] and in assay [2] was “inactive” throughout.

Turning to `CCCCCOC(=O)Nc1nc(=O)n([C@@H]2O[C@H](C)[C@@H](O)[C@H]2O)cc1F`, the Potency result in assay [1] and in assay [2] was “inactive” throughout.

Consider `O=S1(=O)OC(c2ccc(O)cc2)(c2ccc(O)cc2)c2ccccc21`, for which the Potency result in assay [1] and in assay [2] was “inactive” in each case.

For `O=C(O)CCC(=O)O`, the Potency result in assay [1] and in assay [2] was “inactive” throughout.

Turning to `Cc1[nH]c(C)c(Cl)c(=O)c1Cl`, the Potency result in assay [1] and in assay [2] was “inactive” each time.

With `NS(=O)(=O)c1cc(-c2nn[nH]n2)c(NCc2cccs2)cc1Cl`, the Potency result in assay [1] and in assay [2] was “inactive” throughout.

`CCCNC(C)C(=O)Nc1c(C)csc1C(=O)OC` (stereo not given): the Potency entry in assay [1] and in assay [2] was “inactive” in each case.

For `CCOc1ccccc1O[C@H](c1ccccc1)[C@H]1CNCCO1`, the Potency entry in assay [1] and in assay [2] was “inactive” in each case.

With `CC(=O)Oc1cccc(O)c1`, the Potency result in assay [1] and in assay [2] was “inactive” in each case.

With `CC(C)(C)C(=O)OCOC(=O)[C@@H]1N2C(=O)[C@@H](NC(=O)[C@H](N)c3ccccc3)[C@H]2SC1(C)C`, the Potency entry in assay [1] and in assay [2] was “inactive” throughout.

For the compound `CC(=O)Nc1ccc(C(=O)O)cc1`, the Potency entry in assay [1] and in assay [2] was “inactive” each time.

Take `COc1ccc(O)cc1`: the Potency entry in assay [1] and in assay [2] was “inactive” throughout.

For `Nc1ccc(C(=O)Oc2ccccc2)c(O)c1`, the Potency result in assay [1] and in assay [2] was “inactive” throughout.

Regarding `CC(C)c1cc2c(cc1S(=O)(=O)O)[C@@]1(C)CCC[C@@](C)(C(=O)O)[C@@H]1CC2`, the Potency result in assay [1] and in assay [2] was “inactive” throughout.

Regarding `CC(C)NC[C@@H](O)COc1ccc(CC(N)=O)cc1`, the Potency entry in assay [1] and in assay [2] was “inactive” in each case.

Consider `O=C(O)c1ccc(OCCCOc2ccc(C(=O)O)cc2)cc1`, for which the Potency entry in assay [1] and in assay [2] was “inactive” in each case.

Regarding `CC(=O)Oc1cccc(C)c1`, the Potency entry in assay [1] and in assay [2] was “inactive” each time.

With `NC(=O)c1ccc([N+](=O)[O-])cc1Cl`, the Potency entry in assay [1] and in assay [2] was “inactive” in each case.

For the compound `CO[C@@]1(NC(=O)C(C(=O)O)c2ccc(O)cc2)C(=O)N2C(C(=O)O)=C(CSc3nnnn3C)CO[C@@H]21` (stereo not given in full), the Potency result in assay [1] and in assay [2] was “inactive” in each case.

For the compound `O=C(O)COC(=O)Cc1ccccc1Nc1c(Cl)cccc1Cl`, the Potency entry in assay [1] and in assay [2] was “inactive” throughout.

On to `CN(C/C=C/C#CC(C)(C)C)Cc1cccc2ccccc12`, for which the Potency entry in assay [1] and in assay [2] was “inactive” each time.

On to `C[n+]1ccccc1/C=N/O`, for which the Potency result in assay [1] and in assay [2] was “inactive” in each case.

`Cc1cccc(Nc2ccccc2C(=O)O)c1C`: the Potency result in assay [1] and in assay [2] was “inactive” throughout.

In the case of `NS(=O)(=O)c1cc(C2(O)NC(=O)c3ccccc32)ccc1Cl` (stereo not given), the Potency entry in assay [1] and in assay [2] was “inactive” throughout.

As to `O=C(O)CNC(=O)c1ccccc1I`, the Potency entry in assay [1] and in assay [2] was “inactive” throughout.

Take `O=C(/C=C/c1ccccc1)OCc1ccccc1`: the Potency result in assay [1] and in assay [2] was “inactive” each time.

With `O=C(CCBr)N1CCN(C(=O)CCBr)CC1`, the Potency result in assay [1] and in assay [2] was “inactive” each time.

Turning to `O=C(OOC(=O)c1ccccc1)c1ccccc1`, the Potency entry in assay [1] and in assay [2] was “inactive” throughout.

On to `CCCCCCCCCCCCCCCCCCO`, for which the Potency result in assay [1] and in assay [2] was “inactive” each time.

Turning to `C[C@H]1COc2c(C3(N)CC3)c(F)cc3c(=O)c(C(=O)O)cn1c23`, the Potency entry in assay [1] and in assay [2] was “inactive” each time.

Consider `NC(N)=NCCN1CCCCCCC1`, for which the outcome was “inactive [at 0.4 µM]” in assay [1] and “inactive [at 0.409 µM]” in assay [2].

Regarding `O=C(Cn1ccnc1[N+](=O)[O-])NCc1ccccc1`, the Potency result in assay [1] and in assay [2] was “inactive” in each case.

As for `C/C(=C(\CCO)SS/C(CCO)=C(\C)N(C=O)Cc1cnc(C)nc1N)N(C=O)Cc1cnc(C)nc1N`, the Potency result in assay [2] is “inactive”.
